TDP1 cell noCPT: qHTS for Inhibitors of human tyrosyl-DNA phosphodiesterase 1 (TDP1): qHTS in cells in absence of CPT. DT40 Tdp1-/- hTDP1 cells, no CPT, ATP luminescence, 48 h. Potency, µM (doses to about 46.2 µM), actives largely listed as inhibitors. actives 15% (n = 420,000). AID 686978, 2013; further: nearly all actives have a fitted effect of over 55% in size
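Readout: luminescence from CellTiter-Glo after 30 min in the dark at RT. Cells: DT40 Tdp1-/- with stable hTDP1, 400/well. Exposure: compounds alone, ≥48 hr, 37 °C.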
HT1080NT lethal: kills 2HG-producing HT-1080-NT fibrosarcoma cells; HT-1080-NT fibrosarcoma viability, CellTiter-Glo ATP luminescence, 48 h; Potency, µM (highest dose often 46.1 µM), actives largely listed as cytotoxic; actives 1.6% (n = 360,000); AID 686970;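 further: NT is the 2HG producing partner of a matched IDH1 knockdown line; nearly all actives have a fitted effect of over 55% in size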
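Compounds were tested in concentration-response format on HT-1080-NT cells for 48 hours at 37 degrees C. Cell viability came from CellTiter-Glo luminescence; curves were classified by r2, response magnitude and activity.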
IL1B secr inh: inhibitors of inflammasome signaling (IL-1 beta secretion) | actives 4.7% (n = 360,000) | THP-1 LPS/ATP IL-1B secretion, AlphaLISA, 16 h; stronger effect = lower value | activity change, % at 57.5 µM | AID 743279; in the data active means activity change below about -50%; inconclusive means mostly about -30% to -49%
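Secreted IL-1B measured by AlphaLISA bead assay after 16 h compound exposure of THP-1 cells; compounds (final up to 57.5 uM) added 1 h before LPS (250 ng/mL) and ATP (1.25 mM) stimulation; lower signal means less secretion.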
DT40 TDP1 CPT: DT40-hTDP1 cell growth loss with CPT. Potency, µM (titrated, usually from 46.2 µM), most hits filed as inhibitors. AID 686979. chicken DT40 Tdp1-/-;hTDP1 cells + 20 nM CPT, ATP luminescence, 48 h. actives 12% (n = 420,000); further: nearly all actives have a fitted effect of over 55% in size
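Chicken DT40 Tdp1-/- cells complemented with human TDP1, 400 cells/well, exposed to compounds plus 20 nM camptothecin for at least 48 h at 37 C; viability read as ATP content by CellTiter-Glo luminescence.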
HT1080 IDH1KD tx: kills HT-1080 cells with IDH1 knockdown; HT-1080 IDH1 knockdown viability, ATP luminescence, 48 h; Potency, µM (series often up to 46.1 µM), most hits filed as cytotoxic; actives 2% (n = 360,000)
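In this qHTS, HT-1080 cells depleted of IDH1 are exposed for 48 h at 37 °C to compound titrations. Toxicity is scored from CellTiter-Glo luminescence, with DMSO as full viability and medium alone as none.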
Of the large screens only hits and unclear results are named; the others gave an inactive call. Hits are enriched below; roughly 19% of the tested compounds scored in any of these assays. Unless noted, the call rests on the fitted dose curve; in most records, active means well fitted curve in the direction sought with a large enough effect; inconclusive means small, poorly fitted or top-dose-only effect, or another doubt; inactive means no such curve, though single readings can be large; an effect the other way counts as inactive or inconclusive.

CCC(=O)N1CCc2cc(S(=O)(=O)NC(C(=O)NCc3ccccc3Cl)C(C)C)ccc21 (configuration not stated)	none (no result: HT1080NT lethal, IL1B secr inh, HT1080 IDH1KD tx)
Cc1ccc(C(=O)NCCCn2ccnc2)cc1[N+](=O)[O-]	HT1080 IDH1KD tx inconclusive
CCC(=O)Nc1nnc(S(=O)(=O)N(C)Cc2ccc(Cl)cc2)s1	none (no result: HT1080NT lethal, IL1B secr inh, HT1080 IDH1KD tx)
CCCCCNCc1cccc(Br)c1	DT40 TDP1 CPT inconclusive
CCN(CC)CCN(Cc1cc2ccc(C)c(C)c2[nH]c1=O)C(=S)NCc1ccco1	TDP1 cell noCPT inconclusive, DT40 TDP1 CPT inconclusive (no result: IL1B secr inh)
Cc1ccc(C(=O)NCCCNC(=O)Cc2ccccc2)cn1	none
COC(=O)C1=C(C)NC(=O)NC1c1ccc(-c2ccccc2Cl)o1 (configuration not stated)	TDP1 cell noCPT 16.4µM, HT1080NT lethal inconclusive, DT40 TDP1 CPT 10.3µM, HT1080 IDH1KD tx inconclusive
CCN(CC)C(=O)Cn1c(=O)n(CCCC(=O)NCc2ccc3c(c2)OCO3)c(=O)c2sccc21	none
COc1ccc(/C=C2/Sc3ccc(C(=O)N4CCOCC4)cc3NC2=O)cc1OC	DT40 TDP1 CPT inconclusive
O=C(Nc1nc2ccccc2s1)c1ccc2sc([C@H]3C[C@H](O)[C@@H](CO)O3)nc2c1	TDP1 cell noCPT 16µM, HT1080NT lethal inconclusive, DT40 TDP1 CPT 16µM, HT1080 IDH1KD tx inconclusive
COc1ccc(CNC(=O)C2CCCN2C)cc1OC (configuration not stated)	none
O=c1c(-c2ccccc2)nc2ccccc2n1C(c1ccccc1)c1nc2ccccc2[nH]1 (configuration not stated)	IL1B secr inh -53
CN1C(C(=O)Nc2cccc(O)c2)=CC(c2ccco2)=NS1(=O)=O	none
Cc1c(C(=O)Nc2ccccc2Br)oc2ccc(S(=O)(=O)N3CCOCC3)cc12	none (no result: HT1080NT lethal, IL1B secr inh, HT1080 IDH1KD tx)
CCC(C)c1ccccc1N1CC(C(=O)Nc2ccc(S(=O)(=O)N3CCOCC3)cc2)CC1=O (configuration not stated)	TDP1 cell noCPT 23.1µM, DT40 TDP1 CPT 23.1µM
CCNC(=O)CC1SC(=Nc2ccc(Cl)cc2)N(CC)C1=O (configuration not stated)	TDP1 cell noCPT 21µM, DT40 TDP1 CPT inconclusive
Cc1ccc(-n2c(Cc3cccs3)nnc2SCC(=O)Nc2ccc(F)c(F)c2)cc1	HT1080 IDH1KD tx 11.2µM
CCC(C)N(C(=O)CSc1nc2ccc(OC)cc2[nH]1)C1CCS(=O)(=O)C1 (configuration not stated)	none
O=C(Nc1cccc(C(F)(F)F)c1)Nc1nnc([C@@H]2C[C@H](O)[C@@H](CO)O2)s1	TDP1 cell noCPT inconclusive, DT40 TDP1 CPT 18µM
CCOC(=O)c1ccc(NC(=O)CC2C(=O)N(c3ccc(F)cc3)C(=O)N2Cc2cccnc2)cc1 (configuration not stated)	TDP1 cell noCPT 15µM, DT40 TDP1 CPT 18µM (no result: HT1080NT lethal, IL1B secr inh, HT1080 IDH1KD tx)
CC(=NO)c1ccc2c(c1)C(=NO)c1ccccc1-2	TDP1 cell noCPT 21µM, DT40 TDP1 CPT 16µM
COc1ccc(CCN2CN(S(=O)(=O)c3ccccc3)c3nc4ccccc4nc32)cc1	TDP1 cell noCPT 18µM, DT40 TDP1 CPT inconclusive
COc1ccc(-n2cc(-c3ccccc3)c3c(NC4CCCCC4)ncnc32)cc1	TDP1 cell noCPT 12µM, DT40 TDP1 CPT inconclusive (no result: HT1080NT lethal, IL1B secr inh, HT1080 IDH1KD tx)
CN(C)C(=O)CCc1ccc2c3c([nH]c2c1)[C@]1(CCc2ccccc2)[C@@H](C(=O)N2CCCCC2)C[C@H](CC(=O)NCc2cccc(C(F)(F)F)c2)C(=O)N1CC3	TDP1 cell noCPT 21µM, IL1B secr inh -71, DT40 TDP1 CPT inconclusive
